Compounds without any hit were thinned out: in the full panel of roughly 83,000, 20% have a hit.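 A percent growth of 40 corresponds to 60% growth inhibition; 0 means no net growth; -100 means all cells died. Active threshold: below 10.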 The source made the active and inactive calls.
Experiments:
Experiment in all cases: NCI-60 one-dose screen, 48 h (100 = growth as untreated, 0 = no growth, -100 = all killed)
Details in all cases: 10 µM unless noted
SK-MEL-2 melanoma = test system: SK-MEL-2 melanoma
EKVX NSCLC = test system: EKVX NSCLC
SN12C renal = test system: SN12C renal
UO-31 renal = test system: UO-31 renal
TK-10 renal = test system: TK-10 renal
ACHN renal = test system: ACHN renal
CAKI-1 renal = test system: CAKI-1 renal
A498 renal = test system: A498 renal
CCRF-CEM leukemia = test system: CCRF-CEM leukemia
MOLT-4 leukemia = test system: MOLT-4 leukemia
SR leukemia = test system: SR leukemia
RPMI-8226 leukemia = test system: RPMI-8226 leukemia
OVCAR-8 ovarian = test system: OVCAR-8 ovarian
OVCAR-5 ovarian = test system: OVCAR-5 ovarian
OVCAR-4 ovarian = test system: OVCAR-4 ovarian
SK-OV-3 ovarian = test system: SK-OV-3 ovarian
IGROV1 ovarian = test system: IGROV1 ovarian
OVCAR-3 ovarian = test system: OVCAR-3 ovarian
HS 578T breast = test system: HS 578T breast
NCI/ADR-RES ovarian = test system: NCI/ADR-RES ovarian

Measured: growth

COc1ccc(C/C(C)=C(/c2ccc(OCCN3CCCCCC3)cc2)c2ccc(OC(=O)c3ccccc3)cc2)cc1
inactive: SK-MEL-2 melanoma 97.4% | EKVX NSCLC 93% | SN12C renal 97.4% | UO-31 renal 88.4% | TK-10 renal 97.2% | ACHN renal 99.6% | CAKI-1 renal 104% | A498 renal 120% | CCRF-CEM leukemia 93% | MOLT-4 leukemia 77% | SR leukemia 71.3% | RPMI-8226 leukemia 112% | OVCAR-8 ovarian 107% | OVCAR-5 ovarian 98.2% | OVCAR-4 ovarian 116% | SK-OV-3 ovarian 93.7% | IGROV1 ovarian 106% | OVCAR-3 ovarian 117% | HS 578T breast 98.5% | NCI/ADR-RES ovarian 111%

O=C(/C=C/C12c3ccccc3C(c3ccccc31)C1C(=O)NC(=O)C12)c1ccncc1 (stereo not given)
inactive: SK-MEL-2 melanoma 46.6% | EKVX NSCLC 80.6% | UO-31 renal 26.5% | TK-10 renal 17.5% | ACHN renal 23.7% | CAKI-1 renal 43.9% | A498 renal 87.4% | OVCAR-5 ovarian 13.7% | OVCAR-4 ovarian 31.8% | SK-OV-3 ovarian 71.8% | HS 578T breast 38% | NCI/ADR-RES ovarian 23.9%
active: SN12C renal 7.85% | CCRF-CEM leukemia -12.7% | MOLT-4 leukemia 1.28% | SR leukemia 1.11% | RPMI-8226 leukemia -29.6% | OVCAR-8 ovarian 1.79% | IGROV1 ovarian 9.72% | OVCAR-3 ovarian 4.84%

CN(C)C(=O)c1cc2cnc(Nc3ccc(-c4csc5c(=S)cc(N6CCOCC6)oc45)cc3)nc2n1C1CCCC1
inactive: EKVX NSCLC 12.1% | CAKI-1 renal 11.7% | OVCAR-5 ovarian 17% | OVCAR-4 ovarian 18.5% | SK-OV-3 ovarian 16.4% | OVCAR-3 ovarian 13.6% | NCI/ADR-RES ovarian 14.1%
active: SK-MEL-2 melanoma -24.6% | SN12C renal 7.93% | UO-31 renal -4.43% | TK-10 renal 4.82% | ACHN renal 6.64% | A498 renal -38.2% | CCRF-CEM leukemia 1.8% | MOLT-4 leukemia 2.85% | SR leukemia -3.12% | RPMI-8226 leukemia -35.9% | OVCAR-8 ovarian 7.87% | IGROV1 ovarian 8.93% | HS 578T breast 5.04%

Cc1nc2sc(C(=O)Nc3cccc4ccccc34)c(N)c2cc1C(=O)/C=C/c1ccccc1
inactive: SK-MEL-2 melanoma 27% | EKVX NSCLC 41.1% | MOLT-4 leukemia 18.4% | SR leukemia 13.2% | OVCAR-5 ovarian 13.6% | OVCAR-4 ovarian 34.6% | SK-OV-3 ovarian 27.1% | HS 578T breast 16.1%
active: SN12C renal -44.3% | UO-31 renal -82.6% | TK-10 renal 4.36% | ACHN renal 5.45% | CAKI-1 renal -60.6% | A498 renal -5.08% | CCRF-CEM leukemia 5.51% | RPMI-8226 leukemia -27% | OVCAR-8 ovarian -13.9% | IGROV1 ovarian 4.15% | OVCAR-3 ovarian -67.8% | NCI/ADR-RES ovarian -11.3%

COc1ccc(-c2c[nH]c(C(=O)O)c2-c2cc(OC)c(OC)c(OC)c2)cc1
inactive: SK-MEL-2 melanoma 49.2% | EKVX NSCLC 63.3% | SN12C renal 43.9% | UO-31 renal 31.9% | TK-10 renal 63.3% | ACHN renal 38.4% | CAKI-1 renal 29.8% | CCRF-CEM leukemia 42.2% | MOLT-4 leukemia 56.4% | SR leukemia 18.7% | RPMI-8226 leukemia 36% | OVCAR-8 ovarian 51.4% | OVCAR-5 ovarian 80.6% | OVCAR-4 ovarian 49.9% | SK-OV-3 ovarian 53.2% | IGROV1 ovarian 54.8% | NCI/ADR-RES ovarian 24.2%
active: A498 renal -14.5% | OVCAR-3 ovarian -2.04% | HS 578T breast 9.64%

CCOC(=O)c1nc2c3ccccc3cnn2c1C(=O)c1ccc(OC)cc1
inactive: SK-MEL-2 melanoma 107% | EKVX NSCLC 89.7% | SN12C renal 98.5% | UO-31 renal 79.4% | TK-10 renal 140% | ACHN renal 100% | CAKI-1 renal 86.9% | A498 renal 79.9% | CCRF-CEM leukemia 91.2% | MOLT-4 leukemia 88.7% | SR leukemia 90.6% | RPMI-8226 leukemia 95.6% | OVCAR-8 ovarian 98.2% | OVCAR-5 ovarian 106% | OVCAR-4 ovarian 89.4% | SK-OV-3 ovarian 81.6% | IGROV1 ovarian 105% | OVCAR-3 ovarian 110% | HS 578T breast 101% | NCI/ADR-RES ovarian 94.4%

N#Cc1cc(-c2ccnc(Nc3ccc(NC(=O)CCl)cc3)n2)ccc1N1CCCC1
active: SK-MEL-2 melanoma -39.9% | SN12C renal -39.4% | UO-31 renal -71.9% | TK-10 renal 9.16% | ACHN renal -24.6% | CAKI-1 renal -40.4% | CCRF-CEM leukemia 0.0905% | MOLT-4 leukemia -7.09% | SR leukemia 1.78% | RPMI-8226 leukemia -24.3% | OVCAR-8 ovarian 6.56% | OVCAR-5 ovarian -9.19% | OVCAR-4 ovarian -20.8% | SK-OV-3 ovarian -48.6% | IGROV1 ovarian -1.3% | OVCAR-3 ovarian -46%
inactive: EKVX NSCLC 12% | A498 renal 16.1% | HS 578T breast 12.6% | NCI/ADR-RES ovarian 10.9%

CCOC(=O)c1nnn(Cc2cc(=O)oc3c2ccc2ccccc23)c1C
inactive: SK-MEL-2 melanoma 110% | EKVX NSCLC 105% | SN12C renal 96.7% | UO-31 renal 77.3% | TK-10 renal 101% | ACHN renal 97.9% | CAKI-1 renal 98% | A498 renal 108% | CCRF-CEM leukemia 88.2% | MOLT-4 leukemia 108% | SR leukemia 97.6% | RPMI-8226 leukemia 103% | OVCAR-8 ovarian 98.1% | OVCAR-5 ovarian 102% | OVCAR-4 ovarian 97.6% | SK-OV-3 ovarian 104% | IGROV1 ovarian 110% | OVCAR-3 ovarian 103% | HS 578T breast 100% | NCI/ADR-RES ovarian 108%

CCN(C(=O)N1CCN(c2cc3c(cc2F)c(=O)c(C(=O)O)cn3C2CC2)CC1)c1nc(-c2ccccc2)cs1
active: SN12C renal 5.8% | UO-31 renal 1.81% | ACHN renal 8.64% | A498 renal 5.67%
inactive: SK-MEL-2 melanoma 45.9% | EKVX NSCLC 31% | TK-10 renal 40.9% | CAKI-1 renal 29.4% | CCRF-CEM leukemia 18.1% | MOLT-4 leukemia 14.7% | SR leukemia 10% | RPMI-8226 leukemia 12.5% | OVCAR-8 ovarian 30.2% | OVCAR-5 ovarian 35.7% | OVCAR-4 ovarian 55.5% | SK-OV-3 ovarian 63.8% | IGROV1 ovarian 12.5% | OVCAR-3 ovarian 15.9% | HS 578T breast 18.2% | NCI/ADR-RES ovarian 22.4%

C=C1C(=O)O[C@H]2[C@H]1CC/C(CNS(=O)(=O)c1ccc3ccccc3c1)=C\CC[C@@]1(C)O[C@@H]21
inactive: SK-MEL-2 melanoma 43.7% | EKVX NSCLC 66.6% | SN12C renal 29.1% | CAKI-1 renal 15.3% | A498 renal 58.2% | OVCAR-5 ovarian 14.9% | OVCAR-4 ovarian 24.2% | SK-OV-3 ovarian 84.6% | IGROV1 ovarian 37.1% | HS 578T breast 67% | NCI/ADR-RES ovarian 65.2%
active: UO-31 renal -88% | TK-10 renal -78.5% | ACHN renal -39.3% | CCRF-CEM leukemia -18.1% | MOLT-4 leukemia -27.6% | SR leukemia -12.4% | RPMI-8226 leukemia -4.34% | OVCAR-8 ovarian -17.2% | OVCAR-3 ovarian -39.6%

Clc1ccc2c(NCCN3CCN(c4ccnc(N5CCCC5)n4)CC3)ccnc2c1
active: SR leukemia -12.2% | RPMI-8226 leukemia -10.6%
inactive: SK-MEL-2 melanoma 92.4% | EKVX NSCLC 63% | SN12C renal 57.2% | UO-31 renal 25.8% | TK-10 renal 52.5% | ACHN renal 55.6% | CAKI-1 renal 27.7% | A498 renal 51.5% | CCRF-CEM leukemia 51.1% | MOLT-4 leukemia 47.2% | OVCAR-8 ovarian 36.8% | OVCAR-5 ovarian 68.8% | OVCAR-4 ovarian 57.8% | SK-OV-3 ovarian 90% | IGROV1 ovarian 47.8% | OVCAR-3 ovarian 40.8% | HS 578T breast 76.4% | NCI/ADR-RES ovarian 49%

CCCCCCCCn1ccc2cc(NC(=O)CN3CCN(c4nc(C)cc(N5CCCCC5)n4)CC3)ccc21
inactive: SK-MEL-2 melanoma 114% | EKVX NSCLC 79.4% | SN12C renal 91.9% | UO-31 renal 58.4% | TK-10 renal 98.5% | ACHN renal 91.7% | CAKI-1 renal 86.8% | A498 renal 104% | SR leukemia 53.3% | RPMI-8226 leukemia 59.9% | OVCAR-8 ovarian 90.2% | OVCAR-5 ovarian 103% | OVCAR-4 ovarian 82.7% | SK-OV-3 ovarian 98.8% | IGROV1 ovarian 73.9% | OVCAR-3 ovarian 94.4% | HS 578T breast 91.5% | NCI/ADR-RES ovarian 85.8%
active: CCRF-CEM leukemia -43.6% | MOLT-4 leukemia 0.667%

COc1cc(C=O)ccc1Oc1ccc([N+](=O)[O-])cc1[N+](=O)[O-]
inactive: SK-MEL-2 melanoma 96.9% | EKVX NSCLC 105% | SN12C renal 99.8% | UO-31 renal 83.3% | TK-10 renal 106% | ACHN renal 106% | CAKI-1 renal 107% | A498 renal 95.2% | CCRF-CEM leukemia 82.9% | MOLT-4 leukemia 100% | SR leukemia 80.7% | RPMI-8226 leukemia 89.5% | OVCAR-8 ovarian 93.7% | OVCAR-5 ovarian 109% | OVCAR-4 ovarian 97% | SK-OV-3 ovarian 96.4% | IGROV1 ovarian 105% | OVCAR-3 ovarian 107% | HS 578T breast 93.1% | NCI/ADR-RES ovarian 99.6%

N#C/C(=N\Nc1ccc(Cl)cc1)C(=O)Nc1cc(-c2ccccc2)nn1-c1ccccc1
inactive: SK-MEL-2 melanoma 10.5% | EKVX NSCLC 24.4% | UO-31 renal 47.1% | TK-10 renal 28.6% | ACHN renal 33.9% | CAKI-1 renal 21.5% | CCRF-CEM leukemia 15.3% | MOLT-4 leukemia 26.1% | SR leukemia 89.4% | OVCAR-8 ovarian 25.6% | OVCAR-5 ovarian 81.6% | OVCAR-4 ovarian 36.8% | SK-OV-3 ovarian 26.4% | IGROV1 ovarian 19.9% | OVCAR-3 ovarian 15.4% | HS 578T breast 47% | NCI/ADR-RES ovarian 29.7%
active: SN12C renal 0.137% | A498 renal 3.5% | RPMI-8226 leukemia 1.81%

Cc1ccc2c(c1)C(C)Cc1c(ncnc1-n1cnc3cc(C)ccc31)N2C (stereo not given)
active: SK-MEL-2 melanoma -1.91% | SR leukemia 1.44% | RPMI-8226 leukemia -0.691% | OVCAR-8 ovarian 0.0907% | SK-OV-3 ovarian 5.86% | NCI/ADR-RES ovarian 5.12%
inactive: EKVX NSCLC 47.2% | SN12C renal 31.6% | UO-31 renal 31% | TK-10 renal 48.7% | ACHN renal 26.6% | CAKI-1 renal 24.6% | A498 renal 12.2% | CCRF-CEM leukemia 11.4% | MOLT-4 leukemia 12% | OVCAR-5 ovarian 79% | OVCAR-4 ovarian 61.7% | IGROV1 ovarian 21.9% | OVCAR-3 ovarian 20.2% | HS 578T breast 31.6%
